Experimental data: PubChem BioAssay (NCI)
“And” between values parts separate entries of the source, which are not always exact repeats. Identical values can stand only once. Compounds without any hit were thinned out: in the full panel of roughly 79,000, 15% have a hit. Values without a mark were called inactive. The source made the active and inactive calls. Cut-off read from the data, not from the text of the source: active = growth inhibition above about 70%; inactive = the rest.

Assays:
[1] = NCI Yeast Anticancer Drug Screen. Data for the rad50 strain (AID 155);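 note: 0% = growth of vehicle-only cultures of the same strain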; settings: S. cerevisiae rad50 strain growth inhibition, stronger effect = higher value; at 50.0 µM unless noted
Summary of the method: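 Vehicle-treated cultures provide the reference for the growth inhibition reported for compound-exposed, repair-deficient yeast.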

[2] = NCI Yeast Anticancer Drug Screen. Data for the mec2-1 strain (AID 157); settings: S. cerevisiae mec2-1 strain, stronger effect = higher value; at 50.0 µM unless noted
Summary of the method: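 Test agents were screened against the mec2-1 yeast strain, with defined DNA repair or cell cycle alteration. Growth was scored as inhibition against vehicle-only controls.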

[3] = NCI Yeast Anticancer Drug Screen. Data for the sgs1 mgt1 strain (AID 161);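 note: 0% = growth of cultures given vehicle only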; settings: S. cerevisiae sgs1 mgt1 strain, stronger effect = higher value; at 50.0 µM unless noted
Summary of the method: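 Genetically altered yeast, compound exposure, growth inhibition relative to vehicle.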

[4] = NCI Yeast Anticancer Drug Screen. Data for the cln2 rad14 strain (AID 165);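 note: 0% = growth equal to vehicle treated cultures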; settings: S. cerevisiae cln2 rad14 strain, stronger effect = higher value; at 50.0 µM unless noted
Summary of the method: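 Growth of compound-exposed yeast (cln2 rad14 genotype) measured and expressed as inhibition relative to vehicle.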

[5] = NCI Yeast Anticancer Drug Screen. Data for the bub3 strain (AID 167); settings: S. cerevisiae bub3 mutant strain, stronger effect = higher value; at 50.0 µM unless noted
Summary of the method: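 Mutant yeast screening strain plus compound; vehicle-treated cultures serve as the 0% inhibition reference.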

[6] = NCI Yeast Anticancer Drug Screen. Data for the mlh1 rad18 strain (AID 175); settings: S. cerevisiae mlh1 rad18 strain growth inhibition, stronger effect = higher value; at 50.0 µM unless noted
Summary of the method: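 In this whole-cell yeast screen, a strain with altered DNA damage repair is challenged with compound, and its growth is measured against matched vehicle-treated controls.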

| SMILES | growth inhibition [1] | growth inhibition [2] | growth inhibition [3] | growth inhibition [4] | growth inhibition [5] | growth inhibition [6] |
| --- | --- | --- | --- | --- | --- | --- |
| O=C1c2sc(-c3ccc(Cl)cc3)cc2-n2cccc21 | 9.3% | 15.4% | 2.15% | 2.5% | -9.2% | 26.2% |
| CCCCC(NC(=O)C(C)NC(=O)OCc1ccccc1)C(=O)O (stereo not given) | 2% | 6.3% | 3.4% | 4.75% | 12.8% | -9.6% |
| Cc1ccc(O)c(Cl)c1C | 6.4% | -28.1% | -6.7% | 7.4% | -26.3% | 5.1% |
| O=C(Nc1ccc(S(=O)(=O)NC2CCCCC2)cc1)Oc1ccccc1C(=O)O | 49% | -1.65% | 39.9% | 26.1% | 16.1% | 32.1% |
| CCCCCCC(=O)C/C(CCC(=O)N(Cc1ccccc1)Cc1ccccc1)=N\Nc1ccc([N+](=O)[O-])cc1[N+](=O)[O-] | 12.8% | 16.1% | -13.3% | 27.4% | -11.4% | -20.5% |
| OCC12OCC(C=CC1O)O2 (stereo not given) | -13.2% | 17.1% | -4.65% | 1.2% | -0.15% | -8.5% |
| CCN(CC)CCOc1cccc(NC(=O)CN(CC)CC)c1 | -8.2% | -25.8% | 15.3% | 1.4% | 17% | 1.65% |
| O=C(Cc1cccnc1)c1cccnc1 | -52.3% | -18.9% | -8.15% | -11.9% | -15% | -7.55% |
| ClCCOC1CCCCO1 (stereo not given) | -19% | -15.2% | -13.6% | 6.2% | -5.4% | -5.15% |
| Cc1cc(C)c(S)c(C)c1.[Cu+2] | -29.1% | -10.3% | -5.85% | -53.2% | -28.9% | -2.55% |
| CC1=CSC2=NCCCCN12 | -9.5% | 2.3% | 13.3% | 8.55% | 18.2% | 16.1% |
| CC[C@H](CC[C@@H](C)[C@H]1CC[C@H]2[C@@H]3CC=C4C[C@@H](O)CC[C@]4(C)[C@H]3CC[C@]12C)C(C)C | 26.8% and -6.4% | -4.1% and -11.6% | 26.6% and -12.2% | 15.9% and 7.85% | 5.95% and -13.2% | 13.1% and -3.05% |
| Cc1cn(C2CC(ON)C(CO)O2)c(=O)[nH]c1=O (stereo not given) | -8.1% | -1.15% | 23.2% | 13.9% | 6.25% | -48% |
| CCOC(=O)N(C)C1(c2ccccc2)CCN(CCCC(=O)c2ccc(F)cc2)CC1 | 23% | -34.9% | 7.55% | -26.6% | -7% | -17.2% |
| O=C1c2cc([N+](=O)[O-])ccc2-c2ccc3c4ccc5c6c(ccc(c7ccc1c2c73)c64)C(=O)c1cc([N+](=O)[O-])ccc1-5 | 14% | -10.6% | -3.15% | 21.4% | -35.2% | 26.1% |
| CC(=O)OC1CCC2(C)C(CCC3(C)C2C(=O)C=C2C4CC(C)(C(=O)O)CCC4(C)CCC23C)C1(C)C (stereo not given) | -3.8% | -9.5% | -13% | -4.25% | -5.75% | -8.5% |
| Nc1cc2c(cc1[N+](=O)[O-])-c1ccc(Cl)cc1C2=O | 58.5% | -2.45% | 1.45% | 7.5% | -1.95% | 41.2% |
| CCOc1ccc(F)cc1 | 10.7% | -13.5% | 16.5% | 22.6% | 6.3% | 25.9% |
| Cc1ccc(C)c(NS(=O)(=O)c2ccc(Cl)cc2)c1 | 98.9% (active) | 99.2% (active) | 99.1% (active) | 99.3% (active) | 98.8% (active) | 99.2% (active) |
| CC1CC(Nc2ccc(Br)cc2)N(C(=O)c2ccc(Br)cc2)O1 (stereo not given) | -25.9% | -1.2% | 25.5% | 5.65% | -35% | -2.8% |

| SMILES | growth inhibition [1] | growth inhibition [2] | growth inhibition [3] | growth inhibition [4] | growth inhibition [5] | growth inhibition [6] |
| --- | --- | --- | --- | --- | --- | --- |
| c1ccc(CN2CCOC2)cc1 | 15.6% | 5.85% | -13.1% | 11% | -2.2% | -35.6% |
| COC(=O)c1ccccc1NC(=O)Nc1ncccn1 | -5.3% | 2.4% | -7.2% | -10.1% | -11.2% | -11.5% |
| O=C(CC(CC(=O)C(c1ccccc1)c1ccccc1)c1ccccc1)C(c1ccccc1)c1ccccc1 | 45.9% | 18% | 61.9% | -0.6% | -8.3% | 29.6% |
| CC(=O)OC1CCC(=O)C2C(C(=O)O)CCCC12 (stereo not given) | 6.9% | -21.8% | -19.2% | -6.1% | -1.75% | 0.25% |
| CCCCCCCCCCCCCCCOc1ccc(OCCCCCCCCCCCC)cc1 | 37.8% | -6.3% | 16.4% | -33% | 4.25% | 11.8% |
| Oc1c(CN2CCOCC2)ccc(CN2CCOCC2)c1O | 13.4% | 17.3% | -14.1% | 4.55% | 16.1% | 35.5% |
| COC1C(CO)OC(O)C(O)C1O (stereo not given) | -6.75% | 2.25% | -5.2% | -5.45% | -6.9% | 4% |
| CCC(=O)C1(C)OC1C(C)CC(C)C1OC(=O)CC2(O)CC=C(C)C(O2)/C(C)=C/CCCC(OC2CC(OC(N)=O)C(O)C(C)O2)/C=C/C(C)C(O)C1C (stereo not given) | 78% (active) | 83.5% (active) | 82.5% (active) | 84.5% (active) | 85.2% (active) | 83.2% (active) |
| CCN(CC)C(=O)Oc1cccc(NC(=O)OC)c1 | 16% | 47.2% | 29.4% | 16.1% | 49.2% | 33.4% |
| Nc1cnccc1N1CCN(c2cccc3ccccc23)CC1 | 99% (active) | 99.3% (active) | 99.2% (active) | 98.8% (active) | 98.4% (active) | 99% (active) |
| COc1ccc(C(c2ccc(OC)cc2)N2C(=O)CCC2C(=O)O)cc1 (stereo not given) | -28.6% | 21.2% | -48.8% | 17.1% | -1% | -12.6% |
| CC1(C)OCC[C@@H]1[Si](C)(C)C | 17.6% | 21.6% | 14.2% | 2.8% | -3.45% | -19.6% |
| COc1ccc(OC)c(NC(=O)CCCC(=O)C(C#N)c2ccc(CC#N)cc2)c1 (stereo not given) | -15.8% | -17.6% | -34.5% | -40.8% | 3.1% | -25.6% |
| CN(C)/N=C(\CBr)c1ccc([N+](=O)[O-])cc1 | -1.8% | 4.9% | 6.75% | 11.2% | -3% | 5.4% |
| O=S(=O)(O)c1cc(S(=O)(=O)O)c2cc(O)ccc2c1 | 0.6% | 3.35% | 13.4% | -18.6% | 5.35% | 28.4% |
| COc1c2c(c(OC)c3ccccc13)C(=O)C1=C(CC=CC1)C2=O | 4% | 18.4% | -8.6% | -10.1% | 14.6% | 40.1% |
| C[C@]12C=CC(=O)C=C1CC[C@@H]1[C@@H]2C(=O)C[C@@]2(C)[C@H]1CC[C@]2(O)C(=O)COC(=O)CSc1c2ccccc2nc2ccccc12 | 35.6% | 5.8% | 8.15% | 24.8% | -9.4% | 19.3% |
| Cc1ccc(C2=CC=C(c3ccccc3)C2)cc1 | -22.1% | 5.8% | -24.1% | 58.6% | 4.4% | 36.6% |
| CC(=O)Nc1cc(C)cc(CO)c1C | 13.6% | -3.05% | -10.1% | -23.6% | -1.15% | -26.6% |
| O=Cc1c2cnc(c1O)CSCc1ccc(cc1)CSC2 | 9.55% | 8.45% | 9.35% | -11.7% | -2.9% | 23.5% |
